Potency data for five molecules are collected here from PubChem BioAssay AID903 (National Center for Advancing Translational Sciences (NCATS), 2007).

Hit rate of the full screen: of about 55,000 compounds, about 340 (0.62%) were called active. Entries that show only a call come without a potency. About 3% were inconclusive and are not listed. Calls come from the whole dose curve; as a rule, active = well fitted cell-killing curve with a large enough effect; inconclusive = small, poorly fitted or top-dose-only effect; inactive = no such curve, though single readings can be large or run the other way. Many of the other results were omitted from the sample, so actives are more common in it than they were.
Potency is the fitted concentration of half-maximal effect.

The test is described as follows: qHTS Screen for Compounds that Selectively Target Cancer Cells with p53 Mutations: Cytotoxicity of p53 Null Cells at the Permissive Temperature. Note: nearly all actives have a fitted effect of over 55% in size. To be noted: H1299-neo p53 null cells, ATP luminescence, 24 h, 32C; series mostly up to 46.1 µM. From the text:
NIH Chemical Genomics Center [NCGC] NIH Molecular Libraries Screening Centers Network [MLSCN] MLSCN Grant: 1 X01 MH079844-01 Assay Submitter (PI): Dr. SUN, YI, University of Michigan NCGC Assay Overview: Synthetic Lethal Screen for Compounds to Kill Cancer Cells with p53 Mutation. Tumor suppressor gene p53 serves as a major cellular barrier against tumorigenesis. […] The goal of this screening is to identify small molecule probes that selectively kill cancer cells with mutations in p53. This screening was carried out using two lines of H1299 lung cancer cells. The H1299-p53 A138V line express a temperature sensitive p53 mutant (p53ts) in which the mutant p53 protein (A138V) is in the mutant confirmation when grown at 39C (the nonpermissive temperature) and in the wild type conformation when grown at 32C (the permissive temperature). A H1299-neo line (p53 null) grown at both 39C and 32C were used as counter-screens to filter out false positive associated with temperature shifting. The small molecular compounds that selectively target mutant p53-containing cancer cells were selected as candidate probes for further study. A cytotoxicity assay based on the measurement of ATP contents in cells was used in this screen. Concentration-responses of all the compounds in the library collection were determined in qHTS using the cell lines and temperature conditions as above.
NCGC Assay Protocol Summary: Both the H1299-p53A138V and H1299-neo cell lines were provided by Dr.Yi Sun, a PI at the University Michigan. The cells were maintained and cultured at 37C. The resuspended frozen cells were used to plate the cells in the 1536-well assay plates at a density of 600 cells per well in 5 ul medium. The assay plates with the cells were incubated at 37C for 16 to 30 hours before the experiments. The library compounds in DMSO solution were added to the cells in assay plates and incubated 24 hours at 39C (for mutant p53 conformation) or 32C (for normal p53 conformation as control). An ATP_lite assay kit (PerkinElmer) was used to determine the cell viability. Tomaxifen (100uM) was used as the positive control for cell killing. Data were normalized to the controls for basal activity (DMSO only) and 100% killing (100uM tamoxifen). AC50 values were determined from concentration-response data modeled with the standard Hill equation. P53 assay protocol: 1. Reagent; 5 uL H1299-p53A138V or H1299-neo cell cells/well 2. Time; overnight; 37C incubation 3. Compounds; 23 nL; 5.9 nM to 46 uM 4. Controls; 23 nL; Tamoxifen 100 uM 5. Time; 24 hr; 32C incubation 6. Reagent; 3 uL; ATP_Lite reagent 7. Time; 20 min; Room Temperature 8. Detection; Luminescence; Viewlux plate reader Keywords: p53, synthetic lethal, cancer, cell viability, cytotoxicity, H1299 cell line, luminescence, MLSMR, MLSCN, NIH Roadmap, qHTS, NCGC
For the molecule `CC(C)Oc1ccc(NC(=O)c2cc3ccccc3o2)cc1`, the Potency is 10 µM (active).

Take `CCCCOc1ccc(C(=O)N2CC(=O)Nc3ccc(Br)cc3C2c2ccc(F)cc2)cc1` (stereo not given): the Potency result was “inactive”.

Take `CC(C)(C)c1ccc(S(=O)(=O)Nc2ccc(O)c(Sc3nc4ccccc4s3)c2)cc1`: the Potency entry was “inactive”.

`Cc1ccc(Cn2c(C)c3cnn(CC(=O)N4CCC5(CC4)OCCO5)c(=O)c3c2C)cc1`: the Potency result is “inactive”.

With `Cn1cc(/C=C/c2nc3ccccc3c(=O)n2-c2ccccc2)c2ccccc21`, the Potency result is “inactive”.
